ALDH1A1 block: inhibitors of human aldehyde dehydrogenase 1A1 | Purified ALDH1A1, NADH fluorescence, propionaldehyde substrate | Potency, µM (series often up to 75.3 µM), inactives show top-dose activity, negative = inhibition, actives largely listed as inhibitors | 220,000 tested, 7.3% active;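 also: potency is read from the fitted curve at half-maximal effect; plate controls were no enzyme wells and a reference inhibitor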
Target sequence (P00352 whole entry, looked up): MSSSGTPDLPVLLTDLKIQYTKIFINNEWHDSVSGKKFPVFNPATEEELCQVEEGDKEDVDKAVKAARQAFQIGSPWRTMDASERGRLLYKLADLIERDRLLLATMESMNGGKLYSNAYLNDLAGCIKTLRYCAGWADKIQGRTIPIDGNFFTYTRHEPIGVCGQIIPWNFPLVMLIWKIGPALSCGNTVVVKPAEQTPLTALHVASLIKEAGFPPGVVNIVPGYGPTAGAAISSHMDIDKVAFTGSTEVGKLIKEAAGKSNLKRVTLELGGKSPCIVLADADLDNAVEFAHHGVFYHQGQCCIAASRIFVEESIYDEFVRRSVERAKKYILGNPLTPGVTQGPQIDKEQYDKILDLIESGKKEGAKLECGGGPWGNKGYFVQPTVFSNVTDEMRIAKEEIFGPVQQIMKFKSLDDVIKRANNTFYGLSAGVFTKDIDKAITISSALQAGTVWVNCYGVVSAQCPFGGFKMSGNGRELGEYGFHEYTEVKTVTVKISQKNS
KinaseGlo FLuc: blocks Kinase-Glo luciferase, a counter-screen artifact | Q27757 | Kinase-Glo luciferase, ATP luminescence, 8 min | Potency, µM (highest dose often 38.3 µM), without a hit: at the highest dose activity change, negative = inhibition, actives largely listed as inhibitors | 200,000 tested, 0.28% active; active = well fitted inhibition curve with a large enough effect; inconclusive = small, poorly fitted or top-dose-only effect; also: potency is read from the fitted curve at half-maximal effect; nearly all actives have a fitted effect of over 60% in size
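Inhibition of Kinase-Glo luciferase light generation was assessed at 10 uM ATP in pH 7.2 imidazole buffer, with luminescence measured after eight minutes at ambient temperature.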
IMPase cell inh: membrane-permeable compound that blocks inositol monophosphatase; 120,000 tested, under 10 active; inhibition (IP1 accumulation), % at 46.1 µM; CHO-M1 cells, IP1 accumulation, HTRF TR-FRET ratio; active = well fitted curve in the direction sought with a large enough effect in the signal ratio, not every such curve was filed as active; inconclusive = small, poorly fitted or top-dose-only effect, or a change in a side signal; inactive = no such curve, though single readings can be large or run the other way; the % refers to the signal ratio;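 also: cells stimulated with carbachol in lithium chloride buffer; plate controls were DMSO basal wells for no effect and reference inhibitor wells for full effect; higher means more IMPase inhibition seen as more IP1 and lower FRET ratio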
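Measured: the HTRF emission ratio (665/620 nm) plus the 620 nm donor channel, each fitted to the Hill equation to give AC50. Cells were CHO-M1 given compounds up to 46 uM and a 30 min carbachol stimulation at 37C.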
HPGD inh: HPGD (human) dehydrogenase inhibition; P15428; purified HPGD, NADH fluorescence kinetic, PGE2 substrate; Potency, µM, for the others: at the top dose activity change, negative = inhibition, usual class: inhibitors; 150,000 tested, 4.3% active; AID 894; also: potency is read from the fitted curve at half-maximal effect
Target sequence (P15428 whole entry, looked up): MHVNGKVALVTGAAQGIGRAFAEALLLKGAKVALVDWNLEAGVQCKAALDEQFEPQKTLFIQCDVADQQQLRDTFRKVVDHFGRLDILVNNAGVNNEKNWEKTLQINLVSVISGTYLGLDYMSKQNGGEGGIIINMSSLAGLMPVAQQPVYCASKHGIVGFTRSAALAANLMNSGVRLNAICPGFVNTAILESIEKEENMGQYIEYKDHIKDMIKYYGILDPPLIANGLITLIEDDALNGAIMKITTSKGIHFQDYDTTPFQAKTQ
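NADH formation kinetics: reaction with 30 uM PGE2 and 1 mM NAD+ (final), 20 nM enzyme, Tris-HCl pH 8 with Tween 20, after 15 min compound preincubation at room temperature. Fluorescence change, last versus first of five reads.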
Lamin A splicing: LMNA splicing modulation. HeLa LMNA splicing GFP/RFP minigene ratio, 48 h. Potency, µM (doses to about 46.1 µM), for the others: at the highest dose ratio change, negative = inhibition, actives largely listed as inhibitors. 200,000 tested, 0.01% active; active = well fitted inhibition curve with a large enough effect in the signal ratio, with a control signal flat, not every such curve was filed as active; inconclusive = small, poorly fitted or top-dose-only effect, or effect the other way, or a change in a side signal; the % refers to the signal ratio; also: potency is read from the fitted curve at half-maximal effect
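S3 HeLa cells stably expressing lamin A-EGFP splicing minigene plus DsRed2, 600 cells/well, 48 h compound exposure at 37C. Laser-scanning cytometry; analysed as GFP (500-530 nm)/RFP (575-640 nm) total intensity ratio; 0.5% DMSO vehicle.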
PNC assembly inh: blocks assembly of the perinucleolar compartment; AID 2417; PC3M PTB-GFP, PNC prevalence imaging, 16 h; hits give low values; activity change (PNC), negative = inhibition, % at 10 µM; 140,000 tested, 3.1% active;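 active = readout at or below -70, meaning at least 70% loss of cells showing the perinucleolar compartment, a nuclear body marking cancer cells; inconclusive = readout between -30 and a set limit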;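 also: plate controls were DMSO wells for no effect and camptothecin positive control wells for full effect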
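Compounds are pinned in duplicate onto adhered PC3M cells stably expressing GFP-tagged PTB and incubated 16 h at 37 C. Cells are then fixed, nuclei stained with Hoechst, and PNC-positive cells counted.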
Starred values were filed as active, the others as inactive; ? = inconclusive; . = not tested or not shown; [ ] = another dose, or the depositor's remark. Shown are actives, neighbours in structure and some others; about 10% of the full set was active somewhere. Unless noted, calls follow the shape of the dose curve; as a rule, active = well fitted inhibition curve with a large enough effect (not every such curve was filed as active); inconclusive = small, poorly fitted or top-dose-only effect, or another doubt; inactive = no such curve, though single readings can be large or run the other way. Unless noted, % is scaled to controls: 0 for no effect and ±100 for the full control effect.

SMILES	ALDH1A1 block	KinaseGlo FLuc	IMPase cell inh	HPGD inh	Lamin A splicing	PNC assembly inh
O=C1c2c(O)cccc2Cc2cccc(O)c21	25µM*	4%	.	-23%	?	.
COc1cc(CCN2C(=O)N[C@@H](c3ccccc3)C(C(C)=O)=C2C)cc(OC)c1OC	-1%	1%	.	-7%	.	.
Cc1c(Cl)cccc1NC(=O)C(C)n1c(=O)cc(C)c2c(C)nn(-c3ccccc3)c21 (stereo not given)	.	.	.	.	1%[46 µM]	.
CCN(CCNC(=O)c1ccc(CSc2nc3ccncc3[nH]2)cc1)c1ccccc1	-9%	14%	.	-13%	?	-30
Cn1c(=O)n(C)c2cc(N3CCOCC3)c(NC(=O)c3ccc(C(C)(C)C)cc3)cc21	.	.	-5	.	.	.
CCCCCCCSc1nnc(-c2ccccc2N)c(=O)[nH]1	-10%	10%	.	.	.	.
COc1cc(OC)cc(C(=O)N[C@H](C(=O)OCC(=O)Nc2sccc2C#N)C(C)C)c1	28µM*	0%	.	.	-25%[46 µM]	.
CCCCc1n[nH]c2c1/C(=N/O)CC(c1ccccc1)C2 (stereo not given)	-2%	-3%	-1	2.5µM*	?	34
O=C1C2C(C(=O)N1c1ccccc1)N1CCCN1C2c1ccccc1 (stereo not given)	1%	0%	.	.	19%[9.22 µM]	.
CSC1=NC2(CCN(C(=O)NC3CCCCC3)CC2)N=C1c1ccc(C)c(C)c1	.	.	.	.	6%[46 µM]	.
Cc1noc(C)c1-c1cncnc1N(C)Cc1ccco1	-8%	.	.	.	15%	.
CC(C)=CCN1CCN(Cc2cnc(N3CCOCC3)s2)CC1CCO (stereo not given)	25µM*	-3%	.	.	.	.
COc1ccc(Nc2nc3ccc(C)cc3nc2-n2nc(C)cc2C)cc1Cl	.	.	3	.	.	.
O=C(NCc1ccccc1Cl)c1cc2ccccc2o1	.	.	5	.	.	.
O=c1[nH]nc(SCCS(=O)(=O)c2ccc(F)cc2)n1-c1ccc2c(c1)OCCO2	20µM*	.	.	.	.	.
Cc1cc(N2CCN(C(=O)c3ccco3)CC2)n2ncnc2n1	-12%	1%	-10	-15%	6%	8
O=C(CC(c1ccccc1)c1ccccc1)NCC1CCCO1 (stereo not given)	-3%	-1%	6	7.9µM*	6%	22
COC(=O)c1sccc1NC(=O)c1ccncc1	-4%	-2%	-7	-18%	8%	21
COc1cc(C(=S)N2CCCCC2)ccc1OCC(=O)N1CCCC1	22µM*	1%	5	-6%	-2%	?
N#Cc1ccccc1-c1nc(NCCN2CCOCC2)c2ccccc2n1	11%	.	.	.	-13%	.
COC1=CC(=O)C(O)=C/C1=C\C=C\c1ccccc1	13µM*	-4%	.	11µM*	?	.
Cc1cn2c(=O)cc(COC(=O)c3ccc(NC(=O)COc4ccc(C)c(C)c4)cc3)nc2s1	.	.	.	.	7%[46 µM]	.
Cc1sc(NC(=O)c2ccco2)nc1-c1ccccc1	-5%	7%	4	14µM*	2%	?
COc1ccc2c(c1)CC(C(=O)NCc1ccc(F)cc1)CO2 (stereo not given)	.	.	.	.	21%[46 µM]	.
COc1ccccc1OCC(=O)N(Cc1cccs1)C1CCS(=O)(=O)C1 (stereo not given)	.	.	-6	.	.	.
SMILES	ALDH1A1 block	KinaseGlo FLuc	IMPase cell inh	HPGD inh	Lamin A splicing	PNC assembly inh
CC(C)CC(=O)Nc1nc2ccc(S(C)(=O)=O)cc2s1	?	3%	.	.	5%[46 µM]	.
Cn1c(=O)c(=O)n(C)c2cc(N3CCCC3)c(NC(=O)c3ccccc3Cl)cc21	.	.	5	.	.	.
COc1ccc(-c2nc3c(c4c2C[C@H](c2ccccc2)OC4)CN(C(=O)Nc2cccc(C#N)c2)CC3)c(C)c1	?	-4%[7.66 µM]	.	-1%	?	.
COc1cccc(CNC(=O)CN2C(=O)CC(c3ccccc3)=Nc3ccccc32)c1	35µM*	-3%	.	.	.	.
CC(=O)N1CCOc2cc(S(=O)(=O)NCc3ccccc3Cl)c(C)cc21	.	.	.	.	0%[46 µM]	.
CC1CCN(CCc2nc3cc(NC(=O)Nc4ccccc4)ccc3n2C)CC1	4%	-4%	8	-7%	-5%	-2
CCN(CC)C(=O)Cn1c(SCC(=O)Nc2ccc(F)cc2)nc2ccccc21	.	.	.	.	6%[46 µM]	.
Cc1ccc(CSCC(Nc2ccc(C(=O)O)cc2[N+](=O)[O-])C(=O)O)cc1 (stereo not given)	?	-3%	-11	-10%	6%	-5
COC(=O)c1ccccc1NC(=O)CSc1cc(-c2ccccc2)nc(C)n1	.	.	.	.	33%[46 µM]	.
Cc1ccc(Cc2c[nH]c(=S)s2)cc1	8.9µM*	-1%	.	.	.	.
CCOC(=O)c1ccc(NC(=O)NC2CC3CCC(C2)N3Cc2nnnn2Cc2ccco2)cc1 (stereo not given)	13µM*	-3%	18	0%	8%	41
CC(=O)c1cccc(NC(=O)c2ccc(Cl)c(S(=O)(=O)N3CCOCC3)c2)c1	.	.	1	.	.	.
COc1ccc(CCN2C(=O)CC(Nc3ccc(N4CCOCC4)cc3)C2=O)cc1OC (stereo not given)	?	10%	19	-5%	7%	11
Cc1c(-n2c(SCC(=O)N(C)C3CCS(=O)(=O)C3)nc3ccccc3c2=O)c(=O)n(-c2ccccc2)n1C (stereo not given)	25µM*	1%	.	.	?	.
COc1ccc2c(c1)Cc1sc(NC(C)=O)nc1-2	?	-4%	9	-1%	7%	?
c1ccc(Cc2nnc(N3CCOCC3)c3ccccc23)cc1	-4%	5%	-14	25µM*	5%	?
Cn1cc(C(=O)N/N=C/C(Br)=C/c2ccccc2)ccc1=O	?	2%	.	28µM*	?	8
CC(C)Cc1cc(C(=O)Nc2sc3c(c2C#N)CCC3)no1	22µM*	-4%	-5	?	-29%	11
O=[N+]([O-])/C(C(Cl)=C(Cl)Cl)=C(\Nc1ccc(F)cc1)n1cncn1	13µM*	17%	15	28µM*	?	0
CCCCNC(C(=O)Nc1ccc([N+](=O)[O-])cc1Br)c1ccccc1 (stereo not given)	?	1%	.	-9%	?	-118*
Cn1c(=O)n(C)c2cc(N3CCCCC3)c(NC(=O)c3ccc(Cl)cc3)cc21	.	.	4	.	.	.
O=C(c1ccc2ccccc2c1)C1CCCN(C(=O)c2noc3c2CCCC3)C1 (stereo not given)	14µM*	-1%	.	.	.	.
Clc1ccccc1CSc1nnc(-c2cccnc2)n1Cc1ccco1	7.9µM*	-1%	3	28µM*	?	?
Cc1cc(=O)n2c(C(=O)Nc3ccc(C)c(C)c3)c(C(=O)Nc3ccccc3)sc2n1	?	0%	.	.	?	.
COCCNC(C(=O)Nc1ccc(C)cc1[N+](=O)[O-])c1ccccc1 (stereo not given)	25µM*	-1%	.	.	.	.
